# C diff growth: inhibitors of Clostridium difficile growth; Clostridium difficile clinical isolate growth, OD600, 24 h; stronger effect = lower value; growth activity, negative = inhibition, % at 16 µg/mL (by protocol); hit rate 0.25% among 86,000; AID 1259249;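 active = mean growth activity at or below -80% and every replicate also at or below -80%; inconclusive = mean at or below -80% but some replicate above -80%; inactive = mean growth activity above -80%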;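 also: 0% = DMSO wells and -100% = levofloxacin 16 µg/mL wells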
# Tcruzi prolif: inhibitors of T. cruzi proliferation; T. cruzi beta-gal in NIH3T3, GalScreen luminescence, 90 h; inhibition, % at 8.34 µM; hit rate 5.9% among 77,000; AID 624255;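 active = mean inhibition above about 93%, with at least 55% of replicates each passing it, limit read from the data, passing the limit was not always enough; inconclusive = only one of those two conditions holds; inactive = neither condition holds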
# Pf Dd2 growth: inhibitors of Plasmodium falciparum Dd2 growth. P. falciparum Dd2 growth, SYBR Green, 72 h; stronger effect = lower value. activity change, % at 10 µM. hit rate 2.3% among 94,000. AID 1159554; in the data active = activity change below about -80%; inconclusive = no clear call, values can overlap the other calls
# Numbers without * were called inactive; ? = inconclusive; . = not tested or not shown; ! = a repeat was not active. Rows were chosen to be rich in hits. Some 6.7% of all compounds tested hit in one or more screens of this group.
SMILES,C diff growth,Tcruzi prolif,Pf Dd2 growth
COCC(=O)N1CC[C@H]2[C@@H]1c1cc(-c3cccc(F)c3)ccc1N(C)[C@H]2CO,2,87,15
COc1ccc(NC(=O)N2CCC3(CC2)CN(C(=O)C2CCC2)[C@H](CO)c2c3c3ccc(OC)cc3n2C)cc1,-9,.,-90*
Cc1noc(C)c1S(=O)(=O)N(C)C[C@@H]1OCCCC[C@@H](C)Oc2ccc(NC(=O)Nc3ccc(C(F)(F)F)cc3)cc2C(=O)N([C@H](C)CO)C[C@H]1C,31,96,-92*
COc1ccc(NC(=O)N(C)C[C@@H]2Oc3c(NC(=O)c4nc5ccccc5s4)cccc3C(=O)N([C@@H](C)CO)C[C@H]2C)cc1,-6,24,-87*
COc1ccc(CN(C)C[C@@H]2Oc3ccc(NS(=O)(=O)c4ccc(OC)cc4)cc3CC(=O)N([C@@H](C)CO)C[C@@H]2C)cc1,-8,76,-21
COc1ccc(NC(=O)N(C)C[C@@H]2Oc3cc(C#CCC(C)C)ccc3S(=O)(=O)N([C@H](C)CO)C[C@H]2C)cc1,1,89,-34
CCC(=O)N(C)C[C@H]1Oc2cc(-c3cccc(C#N)c3)ccc2S(=O)(=O)N([C@H](C)CO)C[C@H]1C,0,49,5
COc1ccc(S(=O)(=O)N2CC3(CN(C(=O)CN(C)C)[C@H](CO)c4c3c3ccc(OC)cc3n4C)C2)cc1,-5,.,-84*
COc1ccccc1NC(=O)N1CCCCN2[C@H](CO)[C@H](c3ccc(-c4cccc(C)c4)cc3)[C@H]2C1,-65,75,-86*
N#Cc1cccc(-c2ccc3c(c2)[C@H]2[C@H](CCN2C(=O)C2CCCCC2)[C@@H](CO)N3)c1,-6,89,-15
CCCN(C)C[C@H]1OCCCC[C@H](C)Oc2ccc(NS(=O)(=O)c3ccc(F)cc3)cc2C(=O)N([C@@H](C)CO)C[C@@H]1C,12,72,-85*
C[C@H](O)C#Cc1ccc2c(c1)O[C@@H](CN(C)Cc1ccncc1)[C@@H](C)CN([C@H](C)CO)S2(=O)=O,-1,90,2
N#Cc1ccc(-c2ccc(C3[C@@H]4CN(C(=O)C5CCCCC5)C[C@H]3N4)cc2)cc1 (stereo partly specified),-8,.,-88*!
C[C@@H]1CCCCO[C@@H](CN(C)C(=O)Nc2ccc(F)cc2)[C@@H](C)CN([C@@H](C)CO)C(=O)c2cc(NC(=O)C3CCCCC3)ccc2O1,8,72,-86*
CO[C@@H]1CN(C)C(=O)c2cc(NS(C)(=O)=O)ccc2OC[C@@H](C)N(Cc2ccccn2)C[C@@H]1C,.,-10,.
Cc1ccc(-c2ccc([C@H]3[C@@H](CO)N4C(=O)CN(C(=O)Nc5cccc(F)c5)C[C@@H]34)cc2)cc1,11,.,-40
C[C@H](CO)N1C[C@H](C)[C@H](CN(C)Cc2cccc(C(F)(F)F)c2)OCc2ccccc2-c2c(n(C)c3ccccc23)C1=O,7,.,-83*
C[C@@H]1CN([C@H](C)CO)C(=O)c2cc(NS(=O)(=O)c3ccc(F)cc3)ccc2O[C@@H](C)CCCCO[C@H]1CN(C)Cc1ccncc1,2,.,-30
C[C@H]1CN([C@@H](C)CO)C(=O)c2c(c3ccccc3n2C)-c2ccccc2CO[C@@H]1CN(C)Cc1cccc2c1OCCCO2,8,.,-80
C/C=C/c1ccc([C@H]2[C@@H](CO)N(c3nc(C)c(C)s3)[C@@H]2CNCC(C)C)cc1,33,.,-96*
CCC(=O)N1CC[C@H]2[C@@H]1c1cc(-c3ccccc3)ccc1N(C)[C@H]2CO,-5,45,0
C[C@@H]1CN([C@H](C)CO)C(=O)c2cc(C#CCc3ccccc3)cnc2O[C@H]1CN(C)CC1CCCC1,8,92,-94*
C[C@H]1CN([C@@H](C)CO)C(=O)Cc2cc(NS(=O)(=O)c3cn(C)cn3)ccc2O[C@H]1CN(C)S(=O)(=O)c1ccc(Cl)cc1,-5,4,9
C[C@H](O)C#Cc1cnc2c(c1)C(=O)N([C@H](C)CO)C[C@H](C)[C@@H](CN(C)Cc1ccccn1)O2,0,19,18
COc1ccc(CN(C)C[C@H]2Oc3c(NC(=O)CCCCCC(=O)Nc4ccccc4N)cccc3C(=O)N([C@@H](C)CO)C[C@@H]2C)cc1,-13,.,-94*
SMILES,C diff growth,Tcruzi prolif,Pf Dd2 growth
O=S(=O)(Cc1ccccc1)N1CCCCN2[C@@H](CO)[C@@H](c3ccc(-c4cccnc4)cc3)[C@@H]2C1,-11,89,-53
CCCC(=O)Nc1ccc2c(c1)OC[C@H](C)N(CCC)C[C@H](C)[C@@H](OC)CN(C)C2=O,-2,10,-7
N#Cc1ccc(-c2ccc([C@@H]3[C@H]4CN(C(=O)Cc5ccccc5)CC(=O)N4[C@H]3CO)cc2)cc1,2,.,-9
CNC[C@H]1Oc2cc(C#CCN(C)C)ccc2S(=O)(=O)N([C@@H](C)CO)C[C@H]1C,5,-31,-3
COc1ccccc1C#Cc1ccc2c(c1)[C@@H]1[C@@H](CCN1C(=O)c1ccc(F)cc1)[C@@H](CO)N2,37,79,7
C(=C\c1ccc(C2[C@@H]3CN(Cc4ccc5c(c4)OCO5)C[C@H]2N3)cc1)/c1ccccc1 (stereo partly specified),-99*,.,?
COc1ccc(C#Cc2ccc3c(c2)[C@@H]2[C@@H](CCN2S(=O)(=O)c2ccccc2C)[C@H](CO)N3C)cc1,2,73,-75
C[C@@H]1CN([C@@H](C)CO)S(=O)(=O)c2ccc(C#CCN(C)C)cc2O[C@H]1CN(C)CC1CCCC1,6,88,-83*
COc1ccc(CN(C)C[C@H]2OCCCC[C@@H](C)Oc3ccc(NC(=O)CCCCCC(=O)Nc4ccccc4N)cc3C(=O)N([C@H](C)CO)C[C@@H]2C)cc1,5,.,-83*
COc1ccccc1S(=O)(=O)N[C@H]1C=C[C@H](CC(=O)NCc2cc(F)cc(F)c2)O[C@@H]1CO,.,-11,3
Cc1ccc(S(=O)(=O)Nc2ccc3c(c2)CC(=O)N([C@@H](C)CO)C[C@@H](C)[C@@H](CN(C)Cc2ccc4c(c2)OCO4)O3)cc1,-20,62,25
C[C@@H]1CN([C@@H](C)CO)S(=O)(=O)c2ccc(-c3ccccc3)cc2O[C@@H]1CN(C)S(C)(=O)=O,-1,12,-7
C[C@@H]1CN([C@H](C)CO)C(=O)c2cc(NC(=O)Nc3ccc(C(F)(F)F)cc3)ccc2O[C@@H](C)CCCCO[C@@H]1CN(C)S(=O)(=O)c1ccccc1,-2,90,-59
CNC[C@@H]1OCCCC[C@@H](C)Oc2ccc(NS(C)(=O)=O)cc2C(=O)N([C@@H](C)CO)C[C@H]1C,1,62,19
CO[C@@H]1CN(C)C(=O)c2ccc(NC(=O)Nc3ccc(C(F)(F)F)cc3)cc2OC[C@H](C)NC[C@H]1C,.,28,-95*
CCCN(C)C[C@@H]1OCCCC[C@@H](C)Oc2ccc(NC(=O)c3ccccc3)cc2C(=O)N([C@H](C)CO)C[C@@H]1C,3,28,-83*!
COCC(=O)NC[C@H]1N[C@H](CO)[C@H]1c1ccc(-c2ccccc2F)cc1,-4,15,5
CCNC(=O)C[C@@H]1CC[C@@H]2[C@@H](COc3ccc(NC(=O)Nc4cccc(Cl)c4)cc3C(=O)N2C)O1,2,-9,0
N#C[C@@H]1[C@@H](c2ccccc2C2=CCCC2)[C@H](CO)N1C(=O)CN1CCOCC1,1,.,14
N#C[C@@H]1[C@@H](c2ccc(-c3cccc(F)c3)cc2)[C@H](CO)N1c1nc(-c2ccccc2)cs1,11,.,-12
COc1ccccc1NC(=O)N1CCCCN2[C@@H](CO)[C@H](c3ccc(C#CC4CCCC4)cc3)[C@@H]2C1,56,-3,-83*

# Compound activity as filed in PubChem BioAssay.
